Results on 16 compounds are retold here after PubChem BioAssay (EPA / NIEHS).

Experiment [1] concerns the target Cellular tumor antigen p53 (Homo sapiens) (UniProt P04637). Put plainly: TOX21_p53_BLA_p3_ratio: Tox21 HCT-116 p53 Agonism Beta-lactamase Assay, Ratio, Phase 3 (AID 2283596). A digest of the protocol: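 Cells were seeded at 4000/well, rested 5 h at 37C, then dosed with DMSO compound solutions (217-fold dilution) for 16 h. CCF4-AM substrate was loaded for 2 h at room temperature, and the 460/530 nm emission ratio was fitted for gain of signal versus DMSO.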

For experiment [2] the target is unchanged. In words: TOX21_p53_BLA_p5_ratio: Tox21 HCT-116 p53 Agonism Beta-lactamase Assay, Ratio, Phase 5 (AID 2283599). A digest of the protocol:
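Beta-lactamase reporter ratio (blue 460 nm over green 530 nm, 405 nm excitation) after 2 h CCF4-AM loading, in HCT-116 cells exposed 16 h at 37 C to compounds pinned at 217-fold dilution. Increases relative to DMSO baseline scored.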

Experiment [3] is described as follows: TOX21_p53_BLA_p5_viability: Viability Assessment in the Tox21 HCT-116 p53 Agonism Beta-lactamase Assay, Phase 5 (AID 2283600). A digest of the protocol:
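Viability is taken from cellular ATP content, measured by luciferase luminescence in the same wells after the beta-lactamase ratio read. Cells are seeded at 4000 per well and exposed to DMSO-dissolved compounds, diluted 217-fold, for 16 h.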

In experiment [4] the target is Cellular tumor antigen p53 (Homo sapiens) (UniProt P04637). Put plainly: TOX21_p53_BLA_p4_ratio: Tox21 HCT-116 p53 Agonism Beta-lactamase Assay, Ratio, Phase 4 (AID 2283601). Put shortly: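 Signal is the blue/green (460nm/530nm) ratio of cleaved versus uncleaved CCF4-AM substrate, read after 2 h substrate loading. Cells were HCT116 carrying the p53-responsive beta-lactamase reporter, dosed 16 h at 37C, 5% CO2; CellTiter-Glo measured in parallel.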

Experiment [5] can be described thus: Tanguay_ZF_120hpf_MORT_legacy: (Legacy) Oregon State University Tanguay Lab 120 Hour Post-fertilization zebrafish Assay for Mortality (AID 2283633).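 For AC50: fitted as increase in binary mortality versus DMSO negative control.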 A digest of the protocol:
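Mortality endpoint from a multiplexed whole-embryo zebrafish screen. Dechorionated wild-type embryos received compound at 6 hpf and remained under static exposure at 28C until 120 hpf, with death noted as a present/absent call.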

Experiment [6] can be described thus: Tanguay_ZF_120hpf_YSE_legacy: (Legacy) Oregon State University Tanguay Lab 120 Hour Post-fertilization zebrafish Assay for Yolk Sac Edema (AID 2283634). A digest of the protocol:
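Readout: presence or absence of yolk sac edema at 120 hpf, fitted upward against DMSO controls. Exposure ran statically from 6 hpf in dechorionated embryos kept at 28C.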

A short description of experiment [7]: Tanguay_ZF_120hpf_AXIS_legacy: (Legacy) Oregon State University Tanguay Lab 120 Hour Post-fertilization zebrafish Assay for Body Axis Malformation (AID 2283635).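 For AC50: potency for an increased fraction of larvae scored with body axis malformation.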 Put shortly: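 Static 6–120 hpf chemical exposure of dechorionated wild-type 5D zebrafish, one per well at 28C; morphology endpoint scored binary at 120 hpf relative to DMSO control.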
Experiment [8] is described as follows: Tanguay_ZF_120hpf_SNOU_legacy: (Legacy) Oregon State University Tanguay Lab 120 Hour Post-fertilization zebrafish Assay for Snout Malformation (AID 2283637). A digest of the protocol: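 Binary snout-malformation call at 120 hpf in wild-type 5D embryos, chorion removed by pronase, under static exposure from 6 hpf at 28C (0.64% DMSO). Embryos dying by 24 or 120 hpf excluded.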

The nature of experiment [9]: TOX21_p53_BLA_p4_viability: Viability Assessment in the Tox21 HCT-116 p53 Agonism Beta-lactamase Assay, Phase 4 (AID 2283597).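 Note: hits lower the luminescence signal meaning cytotoxicity.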 A digest of the protocol: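 Viability is taken as cellular ATP: after 16 h compound exposure of HCT116 cells and a 2 h room-temperature CCF4-AM substrate step, CellTiter-Glo reagent is added and luminescence is measured 30 min later.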
Experiment [10] in a line: Tanguay_ZF_120hpf_EYE_legacy: (Legacy) Oregon State University Tanguay Lab 120 Hour Post-fertilization zebrafish Assay for Eye Malformation (AID 2283636).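 Note: binary presence or absence of eye malformation scored by brightfield in 120 hpf larvae.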 Put shortly:
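Binary brightfield scoring of eye defects at 120 hpf after static exposure from 6 hpf of single pronase-dechorionated wild-type embryos (28C, 0.64% DMSO). Non-mortality endpoints omitted where embryos died; fit vs DMSO.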

Several values for one entry are separate records, joined by “and”; a condition that tells them apart may be missing. Identical values can stand only once. Inconclusive results are not listed. Where a structure was tested more than once in an assay, its records may differ in their call. Activity calls are given as the source filed them. Rule for the calls: active = hit-call score of the fitted dose curve at least 0.9, where 1 is the maximum; inconclusive = response in the unintended direction; inactive = score below 0.9.

Chain of Cellular tumor antigen p53 (Homo sapiens) (P04637 whole entry, looked up): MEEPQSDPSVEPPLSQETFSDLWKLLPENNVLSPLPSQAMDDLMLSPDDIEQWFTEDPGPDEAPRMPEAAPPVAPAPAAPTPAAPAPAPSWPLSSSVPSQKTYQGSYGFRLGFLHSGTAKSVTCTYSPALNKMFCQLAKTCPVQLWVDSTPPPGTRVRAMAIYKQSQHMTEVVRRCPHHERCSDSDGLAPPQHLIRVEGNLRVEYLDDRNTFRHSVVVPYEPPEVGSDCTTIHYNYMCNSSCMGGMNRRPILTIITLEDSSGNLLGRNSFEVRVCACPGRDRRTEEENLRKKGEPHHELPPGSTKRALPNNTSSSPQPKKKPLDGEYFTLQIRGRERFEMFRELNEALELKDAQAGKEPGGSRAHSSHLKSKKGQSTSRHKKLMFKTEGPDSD

On to `CCCCCCCCCCCC[N+](C)(C)C`, for which the AC50 in experiment [1] was 21 µM (active) and 16 µM (active) and 46.1 µM (active); in [2], 33.3 µM (active); in experiment [4], 37.4 µM (active) and 17.3 µM (active) and 46.4 µM (active). The result in [2], in [3], in [5], in experiment [6], in experiment [7] and in [8] was inactive.
As for `CC[C@@H]1C[C@H](N(Cc2cc(C(F)(F)F)cc(C(F)(F)F)c2)C(C)=O)c2cc(C(F)(F)F)ccc2N1C(=O)OC(C)C`, the outcome in experiment [1], in [9], in experiment [2], in experiment [3], in experiment [4] and in [5] was inactive. Also, the outcome in [6], in [10] and in [8] was inactive.
For the compound `c1ccc(C[n+]2cccc3ccccc32)cc1`, the result in experiment [1], in [2], in experiment [3], in [4], in [5] and in [6] was inactive. The call in experiment [7] and in experiment [10] was inactive.
As to `Cc1c2ccccc2c(C)c2c1ccc1ccccc12`, the AC50 in [1] was 29.5 µM (active) and 52.5 µM (active); in [2] it was 41.7 µM (active); in [4], 43.2 µM (active) and 30.5 µM (active). For the same compound, the result in experiment [2], in [3], in experiment [5], in [6], in experiment [10] and in [8] was inactive.
Consider `CCOC(=O)O[C@H](C)OC(=O)c1ccc2c(c1)cc(C(=O)NC1CCN(C(C)C)CC1)n2Cc1cc(-c2ccc(Cl)s2)on1`, for which the AC50 was 81.9 µM (active) in experiment [1]; 13.5 µM (active) in [9]; 80.9 µM (active) in experiment [2]; 72.9 µM (active) in experiment [3]; 23.7 µM (active) in experiment [5]; 54.1 µM (active) in experiment [8]. For the same compound, the result in [6], in experiment [7] and in experiment [10] was inactive.
Consider `O=C(Nc1ccc(Cl)cc1)Nc1ccc(Cl)c(Cl)c1`, for which the AC50 in experiment [1] is 5.76 µM (active) and 4.62 µM (active) and 6.38 µM (active); in experiment [2], 6.25 µM (active) and 12.1 µM (active); in [4], 4.01 µM (active) and 4.85 µM (active) and 6.48 µM (active). Besides, the outcome in [9], in [2], in experiment [3], in [5], in [6] and in [7] was inactive. The result in [8] was inactive.
`NCc1cccc(C2CCN(C(=O)c3ccc(C#Cc4ccccc4F)o3)CC2)c1`: the AC50 in experiment [1] is 86.8 µM (active); in experiment [2], 82.9 µM (active); in [4], 84.4 µM (active); in experiment [5], 12 µM (active). Besides, the result in [3], in [6], in [7], in [10] and in [8] was inactive.
Take `CC/C(=C(/CC)c1ccc(O)cc1)c1ccc(O)cc1`: the AC50 in [1] is 11.8 µM (active) and 14 µM (active); in experiment [2] it was 17.3 µM (active) and 4.28 µM (active); in experiment [3], 75.1 µM (active); in [4] it was 38.3 µM (active) and 8.57 µM (active); in experiment [5], 10.8 µM (active). Also, the compound was classed as inactive in experiment [3], in experiment [6], in experiment [7] and in experiment [8].
Regarding `CCN(Cc1cccc(S(=O)(=O)O)c1)c1ccc(C(=C2C=CC(=[N+](CC)Cc3cccc(S(=O)(=O)O)c3)C=C2)c2ccccc2S(=O)(=O)[O-])cc1`, the outcome in experiment [1], in [2], in [3], in [4], in experiment [5] and in experiment [6] was inactive. Further, the call in [7], in [10] and in experiment [8] was inactive. Moreover, the AC50 in experiment [9] is 35.5 µM (active).
Consider `CC(C)(c1cc(Br)c(O)c(Br)c1)c1cc(Br)c(O)c(Br)c1`, for which the AC50 is 50.4 µM (active) and 63.7 µM (active) and 58.5 µM (active) in [1]; 34.3 µM (active) and 46 µM (active) in experiment [9]; 67.7 µM (active) and 76.3 µM (active) and 65.8 µM (active) in experiment [2]; 44 µM (active) and 57 µM (active) and 63.6 µM (active) in experiment [3]; 58.8 µM (active) and 71.4 µM (active) and 63.2 µM (active) in [4]; 4.89 µM (active) in experiment [5]. Besides, the outcome in [6], in [7], in experiment [10] and in [8] was inactive.
For the compound `O=C(O)Cc1cc(I)c(Oc2ccc(O)c(I)c2)c(I)c1`, the AC50 in experiment [1] was 1.64 µM (active) and 8.48 µM (active); in [9], 19 µM (active) and 5.82 µM (active); in [2] it was 1.95 µM (active) and 16.7 µM (active); in experiment [3], 21.8 µM (active); in [4], 3.33 µM (active) and 5.61 µM (active); in [7] it was 0.0871 µM (active). Besides, in experiment [8], the AC50 is 0.0814 µM (active). The compound was classed as inactive in experiment [3], in experiment [5], in [6] and in experiment [10].
As for `CN(C)C(=O)C1(N2CCCCC2)CCN(CC[C@@]2(c3ccc(Cl)c(Cl)c3)CN(C(=O)c3ccccc3)CCO2)CC1`, the AC50 in experiment [1] was 82.3 µM (active); in experiment [9], 34 µM (active); in experiment [2], 82 µM (active); in experiment [3], 74.6 µM (active); in experiment [4] it was 48.5 µM (active); in experiment [5] it was 16.4 µM (active). Further, the result in [6], in experiment [10] and in [8] was inactive.
For `CCCCCCCCCC(=O)O`, the result in experiment [1], in experiment [2], in [3], in experiment [4], in [5] and in [6] was inactive. In addition, the call in experiment [7], in experiment [10] and in [8] was inactive.
Turning to `CC(C)(C)c1csc(-c2cc3cc(OCc4ccccc4CC(=O)O)ccc3o2)n1`, the AC50 in [1] is 27.9 µM (active); in experiment [2] it was 47 µM (active); in experiment [4] it was 49.9 µM (active); in experiment [5], 25.9 µM (active). The outcome in experiment [3], in experiment [6], in experiment [7] and in [10] was inactive.
In the case of `CCCCCCCCOc1ccc(C(=O)c2ccccc2)c(O)c1`, the result in experiment [1], in experiment [9], in experiment [2], in [3], in experiment [4] and in [5] was inactive. In addition, the call in [6], in experiment [7], in experiment [10] and in [8] was inactive.
As to `O=CCCCC=O`, the AC50 in [1] was 69.9 µM (active) and 37 µM (active). In addition, the call in experiment [9], in experiment [2], in experiment [3], in experiment [4], in experiment [5] and in experiment [6] was inactive. For the same compound, the compound was called inactive in experiment [10] and in experiment [8].

The AC50 is the concentration giving half of the maximal activity seen.
